S2 tox: reduces viability in counter-screen for ATXN expression inhibitors; Potency, µM (top dose mostly 56.7 µM), usual class: cytotoxic; S2 cells (HEK-293 line with an ATXN2-luciferase reporter) viability, CellTiter-Fluor protease fluorescence, 24 h; 0.49% of 400,000 active; further: nearly all actives have a fitted effect of over 40% in size
ATXN2 expr inh: reduces ATXN2 reporter expression in HEK-293 cells. HEK-293 ATXN2-luciferase reporter, luminescence, 24 h. Potency, µM (doses to about 57 µM), for inactives: top-dose activity change, negative = inhibition, hits mostly inhibitors. 0.72% of 360,000 active; further: on the % scale 0 is the no-effect control and ±100 the full control effect; nearly all actives have a fitted effect of over 55% in size
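ATXN2-luciferase reporter cells (luciferase flanked by upstream and downstream ATXN2 gene portions) were treated 24 h at 37 °C with compounds at up to 57 uM. SteadyGlo luminescence gave expression; GF-AFC fluorescence gave viability.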
TDP1 cell noCPT: qHTS for Inhibitors of human tyrosyl-DNA phosphodiesterase 1 (TDP1): qHTS in cells in absence of CPT; DT40 Tdp1-/- hTDP1 cells, no CPT, ATP luminescence, 48 h; Potency, µM (doses to about 46.2 µM), without a hit: top-dose activity change, negative = growth inhibition, most hits filed as inhibitors; 15% of 420,000 active; further: on the % scale 0 is the no-effect control and ±100 the full control effect; nearly all actives have a fitted effect of over 55% in size
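Growth of hTDP1-complemented DT40 Tdp1-knockout cells is measured by ATP luminescence after at least 48 hr compound exposure at 37 °C, with DMSO substituting for the 20 nM CPT used in the parallel screen.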
TDP1 cell CPT: DT40-hTDP1 cell growth loss with CPT; chicken DT40 Tdp1-/-;hTDP1 cells + 20 nM CPT, ATP luminescence, 48 h; Potency, µM (doses to about 46.2 µM), for the others: at the highest dose activity change, negative = growth inhibition, hits mostly inhibitors; AID 686979; 12% of 420,000 active; further: on the % scale 0 is the no-effect control and ±100 the full control effect; nearly all actives have a fitted effect of over 55% in size
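Cell growth measured by CellTiter-Glo luminescence after a minimum 48 h, 37 C compound exposure with 20 nM CPT in Tdp1-knockout DT40 cells stably expressing hTDP1, seeded 400/well; qHTS titration format.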
HepG2 tox: counter-screen for TGF-b inhibitors: cytotoxicity in HepG2 cells | 0.76% of 410,000 active | Potency, µM (titrated, usually from 46.1 µM), for inactives: at the top dose activity change, negative = cytotoxicity, actives largely listed as cytotoxic | HepG2 CAGA-GFP viability, ATP luminescence, 18 h
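CellTiter-Glo luminescence gave cytotoxicity after 18 hours at 37 degrees C. The cells were HepG2 CAGA-GFP in 1% FBS DMEM, stimulated with 500 pg/mL TGF-beta after compound addition. %Activity was normalised to no-cell wells (complete cell-killing) and DMSO (no toxicity), and curves were fitted and classified.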
TGFb inhibitor: blocks TGF-b signaling. HepG2 CAGA-GFP TGF-b/SMAD3 reporter, GFP fluorescence, 18 h; TGF-beta stimulated, 500 pg/mL final. Potency, µM (highest dose often 46.1 µM), inactives show at the top dose activity, negative = inhibition, most hits filed as inhibitors. 1.2% of 410,000 active. AID 588855; further: on the % scale 0 is the no-effect control and ±100 the full control effect; nearly all actives have a fitted effect of over 65% in size
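Cell-based qHTS in HEPG2 carrying a CAGA-GFP Smad reporter; compounds added before 500 pg/mL final TGF-beta, 18 h incubation at 37 degrees C, GFP fluorescence quantified per cell by imaging cytometry.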
* marks the source's active call; other numbers are inactive results; i = inactive; u = inconclusive; x = no result given. In the library only some 17% were active in any assay of this set; here they are far more common. The call rests on the fitted dose curve; in most records, active means well fitted curve in the direction sought with a large enough effect; inconclusive means small, poorly fitted or top-dose-only effect, or another doubt; inactive means no such curve, though single readings can be large; an effect the other way counts as inactive or inconclusive. Potency means the concentration at half of the fitted maximal effect.

SMILES	S2 tox	ATXN2 expr inh	TDP1 cell noCPT	TDP1 cell CPT	HepG2 tox	TGFb inhibitor
Cc1[nH]n(C(N)=S)c(=O)c1N=Nc1cccc(C(F)(F)F)c1	i	48%	u	u	-12%	7%
O=C(CSc1nccn1Cc1ccccc1)Nc1nccs1	i	7%	u	-12%	2%	0%
CCC(CO)Nc1ccn2nc(-c3cc(OC)c(OC)c(OC)c3)cc2n1 (stereo unspecified)	i	10%	15µM*	u	-1%	-4%
O=c1oc2ccccc2n1CSc1nc2ccccc2s1	u	3%	13µM*	-27%	-8%	10%
CCC1CCCCN1C(=O)CSc1nc2c([nH]c3ccccc32)c(=O)n1-c1cccc(OC)c1 (stereo unspecified)	u	u	26µM*	u	-27%	u
CCOc1ccc(OCCCC(=O)O)cc1	i	9%	-3%	-6%	5%	24%
Cc1ccccc1-n1nnnc1SCC(=O)NCC1(N2CCOCC2)CCCCC1	i	2%	u	u	-16%	-4%
COc1cc(NC(=O)c2ccco2)c(C(=O)OCC(=O)c2c[nH]c3ccccc23)cc1OC	u	x	8.2µM*	15µM*	-103%	u
Cn1nc(C(=O)NCc2ccccc2)c2ccccc2c1=O	i	4%	-19%	-14%	-19%	-12%
O=C(NCCc1csc(-c2ccccc2)n1)c1ccc(Br)o1	i	u	21µM*	u	3%	-1%
Cc1nc(CNC(=O)C2CCC(=O)N(Cc3cccc(F)c3)C2)sc1C (stereo unspecified)	i	-1%	18%	-6%	10%	74%
COc1ccc(CNC(=O)Cn2ccc3cc(S(=O)(=O)N4CCCCC4)ccc32)c(OC)c1	u	-5%	-81%	23µM*	-14%	-23%
CCc1ncc(CN2CCC(C(=O)Nc3cccc(-c4cscn4)c3)CC2)cn1	i	0%	u	u	-62%	-5%
O=C(Cc1ccc(Cl)cc1)Nc1ccc(N2CCN(C(=O)c3ccco3)CC2)c(Cl)c1	i	-37%	23µM*	15µM*	-22%	0%
CC[C@]12c3[nH]c4cc(-c5ccco5)ccc4c3CCN1C(=O)[C@@H](CC(=O)NC/C=C(\C)CCC=C(C)C)C[C@@H]2C(=O)N1CCN(C(=O)C2CC2)CC1	i	u	u	u	-12%	u
CC(=O)c1ccc(NC(=O)N2C3CCC2CC(O)(c2cccnc2)C3)cc1 (stereo unspecified)	i	1%	-8%	14%	-3%	7%
CCOC(=O)c1c(C#N)cnn1-c1ccc(C)cc1	i	-10%	-5%	-1%	37%	27%
CCN(c1ccc(C)cc1)S(=O)(=O)c1nnc(NC(=O)c2cccs2)s1	x	x	u	u	-29%	u
FC(F)(F)c1cccc(N2CCN(c3nc4ccccc4n4cnnc34)CC2)c1	i	10%	23µM*	u	7%	1%
COC(=O)/C=C/C(=O)N1CCN(c2ccccc2C)CC1	u	4%	16µM*	u	-3%	2%
CCC(=O)N1CCN(c2ccc(NC(=O)COc3ccccc3[N+](=O)[O-])cc2)CC1	i	x	10µM*	15µM*	-13%	-6%
CCCn1c(-c2ccc(C(=O)OC)cc2)nc2c1c(=O)[nH]c(=O)n2Cc1ccccc1	i	0%	-14%	12%	-3%	-1%
CN(C)c1ccc(-c2csc(C(C)(O)c3ccc(F)c(F)c3)n2)cc1 (stereo unspecified)	i	-18%	u	u	-34%	u
CCN(CC)c1ccc(/C=N/NC(=O)Nc2ccccc2)cc1	i	72%	u	u	-67%	u
COc1ccc(NC(=O)CN2C(=O)CCc3cc(S(=O)(=O)N4CCOCC4)ccc32)c(OC)c1	i	-6%	-4%	3%	-10%	u
SMILES	S2 tox	ATXN2 expr inh	TDP1 cell noCPT	TDP1 cell CPT	HepG2 tox	TGFb inhibitor
CCCCNC(=S)Nc1ccc([N+](=O)[O-])cc1	i	-20%	23µM*	u	-48%	11µM*
CC(C)(C)NC(=O)C(c1ccco1)N(C(=O)Cn1nnc(-c2ccc(F)cc2)n1)c1ccccc1F (stereo unspecified)	i	-22%	16µM*	29µM*	-4%	4%
Cc1ccc2cc(CN(CCN(C)C)C(=S)Nc3ccccc3)c(=O)[nH]c2c1C	i	-3%	21µM*	u	-13%	-8%
CCc1cccc(Nc2c([N+](=O)[O-])cc(C(=O)N3CC(=O)Nc4ccccc43)cc2[N+](=O)[O-])c1	i	x	u	u	1%	u
O=C(c1ccco1)N1N=C(c2ccc(Br)cc2)CC1c1ccco1 (stereo unspecified)	i	-1%	5.2µM*	8.2µM*	4%	-5%
O=C(NCc1ccccc1Cl)c1cc(-c2ccccc2)n[nH]1	i	1%	u	u	-55%	-9%
CCc1cc2c(Sc3nc4ccccc4s3)ncnc2s1	u	u	9.2µM*	5.2µM*	-18%	0%
COc1ccc(C(CNC(=O)C(C)(C)Oc2ccc(Cl)cc2)N2CCCCC2)cc1 (stereo unspecified)	i	-6%	u	u	-25%	u
COc1cccc(/C=C/c2nc(C#N)c(N3CCN(C)CC3)o2)c1	i	-16%	23µM*	23µM*	-14%	-26%
Cn1c(=O)c(=O)n(C)c2cc(S(=O)(=O)N3CCOc4ccccc43)ccc21	i	31%	-16%	2%	-2%	1%
N#CCCN1CCN(C(=S)c2ccc(-c3ccc(Cl)c(Cl)c3)o2)CC1	i	13%	u	26µM*	-7%	-9%
